In PubChem BioAssay (EPA / NIEHS):
Where “and” joins values, the source holds several entries; their conditions need not be identical. Equal entries are not always repeated. Results filed as inconclusive are left out. More than one record can exist for a structure, and the calls need not agree. Calls of active or inactive are those of the source. How the source made its calls, unless noted: active means hit-call score of the fitted dose curve at least 0.9, where 1 is the maximum; inactive means score below 0.9.

How the values were obtained:
[1] = BSK_BT_PBMCCytotoxicity: PBMC Cytotoxicity Assessment in the BioMAP Diversity Plus: BT Assay (AID 2284225); conditions: primary human B cells with PBMC;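 further: PBMC viability measured by Alamar Blue dye reduction fluorescence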
Summary of the method: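 Viability by Alamar Blue reduction (6 h, ex/em 546/580 nm) after 90 h culture of SEB/TSST-1-activated PBMC (20 ng/mL each) given compound 1 h before activation. DMSO served as baseline for curve fitting.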

[2] = read-out: Secreted IgG (sIgG), gene 3500; assay: BSK_BT_sIgG: BioMAP Diversity Plus: BT Assay for Secreted IgG (sIgG) Biomarker Activity (AID 2284226); conditions: primary human B cells with PBMC
Summary of the method: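 Cells (B cells with peripheral blood mononuclear cells) are dosed, cultured 24 h, then supernatant IgG is measured by ELISA. DMSO serves as negative control; curves are fitted for signal increase.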

[3] = BSK_BT_Bcell_Proliferation: Viability Assessment in the BioMAP Diversity Plus: BT Assay for B cell Proliferation (AID 2284227); conditions: primary human B cells with PBMC
Summary of the method: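 SRB-based protein staining (0.1% SRB after 10% TCA fixation, 560 nm) quantifies proliferation in human B cells co-cultured with PBMC, 72 h post-dosing, with signal gain scored relative to DMSO negative control.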

[4] = read-out: Interleukin 6 (IL6), IL6 (gene 3569); assay: BSK_BT_xIL6: BioMAP Diversity Plus: BT Assay for Interleukin 6 (IL6) Biomarker Activity (AID 2284228); conditions: primary human B cells with PBMC
Summary of the method: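 B cells and peripheral blood mononuclear cells (human primary co-culture) were dosed with chemical, and after 24 h IL-6 released into the medium was measured by Luminex xMAP. Responses were analysed as gain of signal over DMSO control.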

[5] = read-out: Interleukin 17A (IL17A), IL17A (gene 3605); assay: BSK_BT_xIL17A: BioMAP Diversity Plus: BT Assay for Interleukin 17A (IL17A) Biomarker Activity (AID 2284229); conditions: primary human B cells with PBMC
Summary of the method: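 Secreted IL-17A was the measured endpoint, read by Luminex xMAP multiplex in supernatants of a human B cell/PBMC co-culture harvested 24 h after chemical dosing. Signal increase relative to DMSO defined activity.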

[6] = read-out: Vascular cell adhesion molecule 1 (VCAM1), VCAM1 (gene 7412); assay: BSK_MyoF_VCAM1: BioMAP Diversity Plus: MyoF Assay for Vascular cell adhesion molecule 1 (VCAM1) Biomarker Activity (AID 2284231); conditions: primary human lung fibroblasts
Summary of the method: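 ELISA read-out of VCAM-1 on human lung fibroblasts 24 h after chemical treatment, with positive-direction curve fitting relative to DMSO controls. Parallel cultures were stained with sulforhodamine B for total protein to flag overt cytotoxicity.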

[7] = read-out: Collagen I, COL1A1 (gene 1277); assay: BSK_MyoF_CollagenI: BioMAP Diversity Plus: MyoF Assay for Collagen I Biomarker Activity (AID 2284238); conditions: primary human lung fibroblasts
Summary of the method: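 Lung fibroblasts (human primary) dosed, 24 h; Collagen I by ELISA; positive-direction fit vs DMSO control. Parallel SRB total-protein staining (0.1% SRB, 10% TCA fixation, 560 nm) flags overt cytotoxicity.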

[8] = read-out: Collagen III, COL3A1 (gene 1281); assay: BSK_MyoF_CollagenIII: BioMAP Diversity Plus: MyoF Assay for Collagen III Biomarker Activity (AID 2284239); conditions: primary human lung fibroblasts
Summary of the method: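 ELISA read-out of collagen III from human lung fibroblasts after 24 h of chemical treatment. The DMSO control served as negative control and baseline, with values fitted in the positive direction.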

[9] = CCTE_Mundy_HCI_hN2_NOG_NeuriteLength: CCTE's Neurite Outgrowth Assay in human hN2 cells for Neurite Length, Mundy Lab (AID 2284220; active means hit-call score of the fitted dose curve at least 0.9, where 1 is the maximum)
Summary of the method: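 Plate hNP1-derived neurons, then add chemical 2 h later as a 1/10 dilution. Stain with anti-βIII-tubulin then Alexa Fluor-488 secondary, and image automatically to measure neurite length.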

[10] = CCTE_Mundy_HCI_hN2_NOG_NeuronCount: CCTE's Neurite Outgrowth Assay in human hN2 cells for Neuron Count, Mundy Lab (AID 2284221; active means hit-call score of the fitted dose curve at least 0.9, where 1 is the maximum)
Summary of the method: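 Read-out is the number of betaIII-tubulin-positive neurons imaged by automated high-content analysis, with DMSO as negative control.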

[11] = CCTE_Mundy_HCI_Cortical_Synap_Neur_Matur_NeuriteCount: CCTE's Synaptogenesis and Neurite Maturation Assay in rat cortical cells for Neurite Count, Mundy Lab (AID 2284222);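 further: exposure from day 7 to day 12 in vitro with readout at day 12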
Summary of the method: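 Chemical exposure runs DIV 7–12 in rat cortical cultures, glia suppressed by AraC at DIV 5; measurement is at DIV 12. Imaging-derived neurite counts are fitted against DMSO baseline.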

[12] = CCTE_Mundy_HCI_Cortical_Synap_Neur_Matur_CellBodySpotCount: CCTE's Synaptogenesis and Neurite Maturation Assay in rat cortical cells for Cell Body Spot Count, Mundy Lab (AID 2284223)
Summary of the method: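 Rat cortical neurons; AraC @ DIV 5; dose + media change DIV 7; fix DIV 12; anti-MAP2/anti-synaptophysin IF, Hoechst; HCI count of soma synaptophysin puncta/neuron; DMSO = negative control.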

[13] = CCTE_Mundy_HCI_hNP1_Pro_ResponderAvgInten: CCTE's Proliferation Assay in human neuroprogenitor cells, Mundy Lab (AID 2284224; active means hit-call score of the fitted dose curve at least 0.9, where 1 is the maximum;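 further: human neural progenitor cells hNP1 derived from WA09 embryonic stem cells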)
Summary of the method: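 Proliferation was scored as BrdU labelling intensity in human neural progenitors derived from WA09 embryonic cells, measured 26.25 hours after chemical dosing. Activity was fitted relative to DMSO.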

[14] = UKN2_HCS_IMR90_cell_viability: Viability Assessment in the University of Konstanz (UKN) Leist Lab Neural Crest Cell Migration Assay in human induced IMR90 Pluripotent Stem Cells (UKN2) (AID 2284233);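 further: cells exposed to compound for 24 h after a 24 h migration phase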
Summary of the method: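 After calcein-AM/Hoechst staining, viability is quantified by high-content fluorescence imaging, relative to DMSO, in iPSC (IMR90)-derived neural crest cells. Exposure lasts 24 h, starting after a 24 h migration period on PLO/laminin/fibronectin coating.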

[15] = CCTE_Mundy_HCI_Cortical_NOG_NeuronCount: CCTE's Neurite Outgrowth Assay in rat cortical cells for Neuron Count, Mundy Lab (AID 2284236; active means hit-call score of the fitted dose curve at least 0.9, where 1 is the maximum;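 further: neurons counted by imaging betaIII-tubulin and Hoechst stained cortical cells; cells exposed to compound for about 48 hours before fixation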)
Summary of the method: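 Read-out: neuron number by high-content imaging of betaIII-tubulin (Alexa Fluor-488) and Hoechst-labelled rat primary cortical cells.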

[16] = CCTE_Mundy_HCI_Cortical_NOG_BPCount: CCTE's Neurite Outgrowth Assay in rat cortical cells for Branch Point Count, Mundy Lab (AID 2284237);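 further: branch points counted about two days after chemical exposure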
Summary of the method: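 Measured 50.33 h after dosing, this morphology endpoint uses rat primary cortical cultures labelled for betaIII-tubulin. Branch points are quantified by high-content imaging, with DMSO as negative control and baseline.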

[17] = CCTE_Mundy_HCI_hNP1_Casp3_7: CCTE's Caspase-Glo 3/7 Assay in human neuroprogenitor cells for Apoptosis, Mundy Lab (AID 2284240)
Summary of the method: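 Apoptosis is scored by activated caspase-3/7 luminescence in WA09-derived neural progenitor cells, measured 26.5 h after chemical dosing. Values represent gain of signal relative to DMSO vehicle.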

[18] = TAMU_HCS_1.5hr_SingleDonor1434_Cytotoxicity: Cytotoxicity Assessment using High-content Screening (HCS) Fluorescent Imaging for the Texas A&M University (TAMU) 1.5-hr Human Induced Pluripotent Stem Cell (iPSC)-derived Cardiotoxicity Assay (AID 2284234; active means hit-call score of the fitted dose curve at least 0.9, where 1 is the maximum)
Summary of the method: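 Nuclear counts from Hoechst 33342 imaging define cytotoxicity here, with EC10 (10% cell-count loss relative to DMSO) as point of departure. iPSC cardiomyocytes received 0.2-100 uM test chemical in 0.5% DMSO for 1.5 h at 37 C.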

Measured: AC50

Oc1c(I)cc(I)cc1I
inactive: [1] | [2] | [3] | [4] | [5]
active: [6] 8.17 µM | [7] 9.61 µM | [8] 3.97 µM

O=C(O)C(F)(F)C(F)(F)C(F)(F)C(F)(F)C(F)(F)C(F)(F)C(F)(F)C(F)(F)C(F)(F)C(F)(F)F
active: [6] 4.85 µM and 4.92 µM | [7] 2.19 µM and 2.25 µM | [8] 2.59 µM and 2.58 µM
inactive: [1] | [2] | [3] | [4] | [5]

COP(=O)(OC)O/C(=C\Cl)c1cc(Cl)c(Cl)cc1Cl
inactive: [11] | [12] | [14] | [15]
active: [9] 5.52 µM | [10] 7.22 µM | [13] 67 µM | [15] 51.5 µM | [16] 31.1 µM and 23 µM | [17] 12.4 µM and 70.3 µM

CC1(C)Cc2cccc(O)c2O1
inactive: [1] | [2] | [3] | [4] | [5] | [6] | [7] | [8]

CC(=O)C(Cl)C(=O)N(C)C (stereo not drawn)
active: [1] 20 µM | [2] 20 µM | [3] 25 µM | [4] 27.9 µM
inactive: [5] | [6] | [7] | [8]

COP(=S)(OC)Oc1c(Cl)cc(C)cc1Cl
active: [1] 14.5 µM | [2] 22.9 µM | [5] 10.7 µM
inactive: [3] | [4] | [6] | [7] | [8]

CC(C)c1ccc(CO)cc1
inactive: [1] | [2] | [3] | [4] | [5] | [6] | [7] | [8]

NC(=S)Nc1ccccc1
inactive: [1] | [2] | [3] | [4] | [5] | [6] | [7] | [8]

ClC(Cl)=C(Cl)C(Cl)=C(Cl)Cl
active: [1] 11.1 µM | [3] 14.2 µM | [4] 11.8 µM | [7] 29.7 µM | [8] 3.97 µM
inactive: [2] | [5] | [6] | [18]

O=C(OC1CCCCC1)c1ccccc1C(=O)OC1CCCCC1
active: [1] 34.8 µM | [2] 34.2 µM | [3] 31.7 µM | [4] 28.3 µM | [5] 20.9 µM | [6] 20.9 µM | [7] 13 µM | [8] 16.6 µM
